High-throughput results deposited in PubChem by National Center for Advancing Translational Sciences (NCATS).
Compounds with a hit are over-represented: about 20% of the library has one in this group of screens.
Cycloheximide cs: affects cycloheximide protein synthesis inhibition readout, counter-screen | cell reporter, cycloheximide protein synthesis inhibition counterscreen | max response, % | 300,000 compounds, 12% hits | AID 2314; in the data active = max response mostly above about 13%, no sharp cut-off; inactive = mostly below about 14%; also: read at 38.3 µM for the half of the compounds with a filed dose; 0% is about no effect
HCMV antiviral: blocks human cytomegalovirus replication | HFF cells, HCMV-luciferase reporter, 72 h; hits give low values | activity change, negative = inhibition, % at 57.5 µM | 410,000 compounds, 4.5% hits | AID 1259415; in the data active = activity change below about -60%; inconclusive = no clear call, values can overlap the other calls; inactive = above about -39%; also: % is scaled to controls: 0 for no effect and ±100 for the full control effect
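Human foreskin fibroblasts infected with luciferase-reporter HCMV at MOI 1 PFU/cell, compounds at two doses. Luciferase measured 72 h post infection; normalized to buffer-only basal and Salinomycin (10uM) controls.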
Pf growth 96h: P. falciparum growth inhibition at 96 hours; P. falciparum luciferase reporter growth, 96 h; Potency, µM (highest dose often 28.7 µM), inactives show top-dose activity change, negative = inhibition, usual class: inhibitors; 320,000 compounds, 6.9% hits; AID 504834; also: potency is read from the fitted curve at half-maximal effect; % is scaled to controls: 0 for no effect and ±100 for the full control effect
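Plates of compound plus infected erythrocytes (2% hematocrit, 0.05% parasitemia final) incubate 96 hours, 37 C, 5% CO2. Detection reagent added; reduced luminescence from the parasites' luciferase reporter flags inhibition.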
Pf growth 48h: P. falciparum growth inhibition at 48 hours (one generation). P. falciparum luciferase growth in erythrocytes, 48 h. Potency, µM (doses to about 28.7 µM), for the others: at the highest dose activity change, negative = inhibition, usual class: inhibitors. 310,000 compounds, 5.9% hits. AID 504832; also: potency is read from the fitted curve at half-maximal effect; % is scaled to controls: 0 for no effect and ±100 for the full control effect
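Firefly luciferase activity from engineered P. falciparum reports growth; inhibitors lower the luminescent signal. Cultures contained 2% hematocrit erythrocytes at 0.1% final parasitemia.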
Shiga inhibitor: blocks Shiga toxin action in Vero cells | 290,000 compounds, 9.2% hits | AID 2315 | inhibition, % at 38.7 µM | Vero cells, Shiga toxin protein synthesis inhibition reporter; in the data active = inhibition mostly above about 28%, no sharp cut-off; inactive = mostly below about 43%; also: 0% is about no effect
Starred values were filed as active, the others as inactive; ? = inconclusive; nt = not tested or not shown; ! = not confirmed by another sample; [ ] = another dose, or the depositor's remark. Unless noted, calls follow the shape of the dose curve; as a rule, active = well fitted inhibition curve with a large enough effect; inconclusive = small, poorly fitted or top-dose-only effect, or another doubt; inactive = no such curve, though single readings can be large or run the other way.

SMILES | Cycloheximide cs | HCMV antiviral | Pf growth 96h | Pf growth 48h | Shiga inhibitor
CCOc1ccc(C(=O)NCC(=O)NCC(c2ccc(OC)cc2)N2CCOCC2)cc1OCC (stereo not drawn) | nt | -8 | 1% | -8% | nt
N#CC(c1nc2ccccc2nc1OCCO)S(=O)(=O)c1ccccc1 (stereo not drawn) | 0 | -31 | 10% | 1% | 15
CCOc1ccc(C2=C(C=Nc3c(C)n(C)n(-c4ccccc4)c3=O)C(c3ccc(F)cc3)c3ccccc3O2)cc1 (stereo not drawn) | 0 | nt | 0.29µM* | nt | 15
O=C(/C=C/c1cccs1)Nc1ccc([N+](=O)[O-])cc1 | 48* | -13 | 256% | 78% | 30*
CC(=O)Nc1c(-c2cc(=O)oc3cc(C)ccc23)oc2ccccc12 | -4 | ? | ? | ? | -12
CCCn1c2ccc(F)cc2c2nnc(NN)nc21 | -5 | -24 | 1% | ? | -5
N#Cc1ccc(CN2CCN(C(=O)CCNS(=O)(=O)c3ccc(F)c(F)c3)CC2)cc1 | nt | -26 | ? | ? | nt
Cc1ccc2[nH]c(=O)c(CN(CCN3CCOCC3)C(=O)Nc3ccccc3F)cc2c1 | -1 | 8 | 7%[5.75 µM] | ? | -2
COCCCNc1nc2cc(OC)c(OC)cc2c2nc(-c3ccccc3)nn12 | 6 | 17 | -2% | 0.29µM* | -6
COCCCNC(=O)/C=C1\Sc2ccccc2N(Cc2ccccc2F)C1=O | 32* | -33 | -11% | 43% | 44
CCCCC(=O)Nc1cc(-c2cn3cccnc3n2)ccc1C | nt | -1 | nt | nt | nt
c1ccc(-c2nc3ccccn3c2-c2ccccc2)cc1 | nt | 23 | nt | nt | nt
Cc1cccn2c(=O)c3cc(C(=O)NC(C)C)n(C)c3nc12 | nt | 1 | nt | nt | nt
N#C/C(=C(/O)CSc1ccccn1)c1nc2ccccc2s1 | 25* | -24 | -5% | 73% | 47
COc1ccc2nc(NCCNC(=S)NCCCN3CCOCC3)c(C#N)cc2c1 | -1 | -7 | -33%[5.75 µM] | ? | 3
CC1CCCCN1C(=O)CCn1c(=O)oc2ccccc21 (stereo not drawn) | 0 | 10 | 0% | 59% | 2
N#C/C(=C\c1cccnc1)C(=O)NC1CCCCC1 | 1 | 23 | ? | 10µM* | -5
CCOC(=O)c1cccc(NC(=O)c2ccc3nc(Cc4ccccc4)oc3c2)c1 | nt | -39 | nt | nt | nt
CCCCn1c2c(c(=O)n(C)c1=O)C(CC(=O)OCC(=O)Nc1cccc(C(F)(F)F)c1)C(=O)N2 (stereo not drawn) | -7 | -1 | ? | ? | -7
Nc1ccc(C(=O)OCc2nc3ccccc3[nH]2)cc1 | 16 | 11 | ? | 37% | 44
Cc1c(Cl)cccc1-n1ncc(C(=O)Nc2ccc3c(c2)OCCO3)c1C1CCN(C(=O)OC(C)(C)C)CC1 | nt | -82* | nt | nt | nt
CCCCCN1CC(O)=C(c2nc3ccccc3[nH]2)C1=N | 36* | 35 | 52% | 54% | 30
Oc1cccc2ccc(N3CCOCC3)nc12 | 25* | 1 | 19% | 34% | 28
O=C(CSC1CC(=O)N(c2ccc(C(=O)O)cc2)C1=O)Nc1ccc(Cl)cc1 (stereo not drawn) | -1 | -32 | 12µM* | 2% | 13
C=CCOc1ccccc1C(=O)/C=C1/C(=O)Nc2ccccc21 | -7 | -103* | 0% | 1% | -16
SMILES | Cycloheximide cs | HCMV antiviral | Pf growth 96h | Pf growth 48h | Shiga inhibitor
COc1ccc(NC(=O)c2cc(-c3ccccc3OC)on2)cc1 | 19* | 128 | 2% | ? | 88*
O=c1c2c3c(sc2nnn1CCCCOc1ccc(Cl)cc1)CCCC3 | nt | 8 | nt | nt | nt
CC(C)CC1NC(=O)N(CC(=O)N2CCN(S(=O)(=O)c3ccc4ccccc4c3)CC2)C1=O (stereo not drawn) | 1 | 6 | ? | -23% | -10
COc1ccc(-n2nc3c(c2NC(=O)CCCCl)CSC3)cc1 | 16* | -8 | ? | ? | 28
CC(=O)c1ccc(Nc2nc(N3CCOCC3)nc(N3CCOCC3)n2)cc1 | 17* | 105 | -23% | -4% | 31
COc1ccccc1NC(=O)Cn1nc(-c2ccncc2)nc1SCC(=O)NC1CCCC1 | 5 | -76* | 37% | 23% | -4
CCOC(=O)C1CCN(C(=O)Cn2cnc3sc(C)c(S(=O)(=O)N4CCOCC4)c3c2=O)CC1 | -5 | -20 | ? | 1.5µM* | -26
COc1ccc(C(C)n2c(C)c3c(C)nnc(C)c3c2C)cc1 (stereo not drawn) | -2 | -81*! | ? | ? | -3
COc1ccc(C(=O)NCCNc2ccccc2[N+](=O)[O-])cc1 | 32* | 31 | 21% | 50% | 77*
Cn1cccc1CNC(=S)Nc1ccccc1F | 8 | -25 | 4% | 6% | 30
Cn1c(C(=O)NCc2ccc(Cl)cc2)cc2c(=O)n(C)c3ccccc3c21 | nt | 5 | nt | nt | nt
